POLB inh: inhibitors of human DNA polymerase beta; P06746; Pol beta primer extension/strand displacement, fluorescence kinetic; Potency, µM (highest dose often 114 µM), inactives show top-dose activity change, negative = inhibition, most hits filed as inhibitors; 340,000 tested, 1.3% active; also: % is scaled to controls: 0 for no effect and ±100 for the full control effect
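10 nM enzyme + cpd, 15 min RT; start with substrate 50 nM final; read 0 min and after 10 min RT. Corrected, normalized data; 4-parameter Hill curve fit.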
Pol kappa inh: inhibitors of human DNA polymerase kappa; purified Pol kappa, fluorescent DNA synthesis assay, 10 min; Potency, µM (series often up to 107 µM), inactives show top-dose activity, negative = inhibition, usual class: inhibitors; 400,000 tested, 0.53% active; AID 588579; also: % is scaled to controls: 0 for no effect and ±100 for the full control effect
Target sequence (Q9UBT6 whole entry, looked up): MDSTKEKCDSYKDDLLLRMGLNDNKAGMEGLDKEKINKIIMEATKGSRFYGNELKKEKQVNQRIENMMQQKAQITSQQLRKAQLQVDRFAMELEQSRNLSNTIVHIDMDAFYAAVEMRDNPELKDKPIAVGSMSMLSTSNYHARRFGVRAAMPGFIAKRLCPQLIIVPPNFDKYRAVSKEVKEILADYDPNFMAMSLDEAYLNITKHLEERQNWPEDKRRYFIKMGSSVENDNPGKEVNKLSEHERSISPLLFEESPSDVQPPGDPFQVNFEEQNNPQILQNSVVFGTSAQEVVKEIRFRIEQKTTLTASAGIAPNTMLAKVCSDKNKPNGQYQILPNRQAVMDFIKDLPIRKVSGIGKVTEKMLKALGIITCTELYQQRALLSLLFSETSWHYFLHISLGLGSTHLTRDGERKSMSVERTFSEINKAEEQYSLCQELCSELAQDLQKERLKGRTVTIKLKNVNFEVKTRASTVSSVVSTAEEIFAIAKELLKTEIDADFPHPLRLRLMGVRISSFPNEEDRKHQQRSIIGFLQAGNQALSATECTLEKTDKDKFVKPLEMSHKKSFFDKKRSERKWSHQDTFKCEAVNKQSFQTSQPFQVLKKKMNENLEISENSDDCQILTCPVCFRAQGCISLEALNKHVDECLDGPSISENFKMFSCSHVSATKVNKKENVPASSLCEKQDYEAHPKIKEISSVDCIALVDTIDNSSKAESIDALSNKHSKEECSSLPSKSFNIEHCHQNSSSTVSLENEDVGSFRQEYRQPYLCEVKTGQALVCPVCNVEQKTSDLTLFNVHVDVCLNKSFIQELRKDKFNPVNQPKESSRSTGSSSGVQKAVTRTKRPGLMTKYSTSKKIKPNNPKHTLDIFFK
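10 nM Pol kappa was preincubated with compounds for 15 min at room temperature. Reaction started with 50 nM (final) substrate. Fluorescence read kinetically at 0 and 10 min.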
POLI inh: blocks human DNA polymerase iota activity; Pol iota fluorescent replication assay, 10 min; 390,000 tested, 1% active; Q9UNA4; Potency, µM (doses to about 115 µM), for the others: top-dose activity, negative = inhibition, actives largely listed as inhibitors
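Fluorescent replication assay read twice, at 0 min and 10 min after adding 50 nM (final) substrate. Enzyme (10 nM) and compounds were first incubated 15 min at room temperature; enzyme-free buffer wells were negative controls.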
WRN helicase inh: WRN helicase (human) inhibition; Q14191; WRN helicase unwinding, fluorescent forked duplex, kinetic; Potency, µM (series often up to 114 µM), inactives show at the top dose activity change, negative = inhibition, usual class: inhibitors; 360,000 tested, 0.46% active; AID 651768; also: % is scaled to controls: 0 for no effect and ±100 for the full control effect; nearly all actives have a fitted effect of over 55% in size
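Enzyme (20 nM final) and test compound sit together 15 min at room temperature before substrate addition. Substrate is a single-forked duplex oligonucleotide (100 nM) labelled with fluorophore and quencher, with 2 mM ATP; helicase unwinding raises red fluorescence, read kinetically.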
POLH inh: inhibitors of human DNA polymerase eta. 390,000 tested, 1.2% active. AID 588591. Potency, µM (titrated, usually from 114 µM), for the others: at the highest dose activity change, negative = inhibition, actives largely listed as inhibitors. recombinant Pol eta, fluorescent DNA replication assay; also: % is scaled to controls: 0 for no effect and ±100 for the full control effect
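Pol eta at 10 nM preincubated with compounds 15 min at room temperature; reaction started with fluorescent substrate (50 nM final) and read kinetically at 0 and 10 min.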
FEN1 inh: blocks human flap endonuclease 1; Potency, µM (series often up to 114 µM), inactives show top-dose activity change, negative = inhibition, most hits filed as inhibitors; Recombinant FEN1 flap cleavage, fluorescence, 15 min; 390,000 tested, 0.35% active; also: % is scaled to controls: 0 for no effect and ±100 for the full control effect; nearly all actives have a fitted effect of over 65% in size
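Compounds are tested as a concentration series against 10 nM FEN1; after a 15 min room-temperature preincubation, 50 nM substrate starts cleavage, with plate reads at 0 and 15 min. Normalized responses are fitted by a Hill equation.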
An asterisk follows results filed as active; i = inactive; ? = inconclusive; · = no result shown; [ ] = dose if it differs, or a comment. This is a sample that favours compounds with a hit; in the whole collection about 2.4% have one here. Calls follow the shape of the dose curve; as a rule, active = well fitted curve in the direction sought with a large enough effect; inconclusive = small, poorly fitted or top-dose-only effect, or another doubt; inactive = no such curve, though single readings can be large; an effect the other way counts as inactive or inconclusive. Potency is read from the fitted curve at half-maximal effect.

SMILES	POLB inh	Pol kappa inh	POLI inh	WRN helicase inh	POLH inh	FEN1 inh
CC(=O)Nc1ccc(S(=O)(=O)N(C)CC(=O)OCC(=O)N2CCCCCC2)cc1	31.1%	-11.9%	26.4%	1.6%	-13.5%	3.8%
Cc1noc(NS(=O)(=O)c2ccc(NC(=O)c3ccc(N4C(=O)c5ccccc5C4=O)cc3)cc2)c1C	35.5µM*	?	?	?	79.4µM*	-22.1%
CCC(C)NC(=O)Cn1c(=O)n(Cc2ccc(C(=O)NCc3ccc(C)cc3)cc2)c(=O)c2ccccc21 (configuration not stated)	20µM*	7.8%	43.3%	·	?	-3.3%
CC(O)COCC1OC2OC3C(COCC(C)O)OC(OC4C(COCC(C)O)OC(OC5C(COCC(C)O)OC(OC6C(COCC(C)O)OC(OC7C(COCC(C)O)OC(OC8C(COCC(C)O)OC(OC1C(OCC(C)O)C2OCC(C)O)C(OCC(C)O)C8OCC(C)O)C(OCC(C)O)C7OCC(C)O)C(OCC(C)O)C6OCC(C)O)C(OCC(C)O)C5OCC(C)O)C(OCC(C)O)C4OCC(C)O)C(OCC(C)O)C3OCC(C)O (configuration not stated)	·	0.7%	2.3%	·	·	15.1%
O=C(O)C1Nc2c(C(F)(F)F)ccc(Cl)c2C2C=CCC12 (configuration not stated)	44.7µM*	-5.6%	?	-11.0%	?	10.0%
Cc1ccc(NC(=O)c2cc(N3C(=O)C=CC3=O)ccc2N2CCOCC2)cc1	?	-9.3%	93.2%	35.5µM*	-5.7%	-0.7%
NC(=O)c1cc[n+](CC2=C(C(=O)O)N3C(=O)[C@@H](NC(=O)[C@@H](c4ccccc4)S(=O)(=O)[O-])[C@H]3SC2)cc1	10µM*	26.7µM*	14.1µM*	·	3.16µM*	39.8µM*
C[C@@H]1O[C@@H](OC[C@H]2O[C@@H](Oc3cc(O)c4c(=O)cc(-c5ccc(O)c(O)c5)oc4c3)[C@H](O)[C@@H](O)[C@@H]2O)[C@H](O)[C@H](O)[C@H]1O	·	-5.8%	-21.5%	-3.2%	-7.8%	-23.0%
CN(C)c1ccc(/C=C/c2ncnc3ccccc23)cc1	·	?	39.8µM*	·	·	?
Nc1ccc2nc3c(=O)n(CCc4ccccc4)c(=O)[nH]c3nc2c1	?	-25.5%	63.6%	-20.5%	-7.0%	?
O=C1C[C@@H](c2ccc(O)c(O)c2)Oc2c1ccc(O[C@@H]1O[C@H](CO)[C@@H](O)[C@H](O)[C@H]1O)c2O	·	2.67µM*	·	·	·	·
Nc1c(/C=C2\C=Nc3ccccc32)c(=O)nc2sc(CC(=O)N3CCOCC3)nn12	1.8%	-2.8%	4.3%	-12.3%	-14.7%	19.2%
COc1cccc2cc(-c3nc(-c4ccccc4)c(C)s3)c(=O)oc12	·	4.1%	24.2%	·	·	-4.5%
C=C(C)C(=O)Nc1cccc(C2=NOC3(C2)C[C@@H](C(N)=O)N(C(=O)c2ccc(OC)cc2)C3)c1 (some centres not stated)	2.82µM*	14.1µM*	7.08µM*	?	2.82µM*	?
CCOc1ccc(C(c2c(C)[nH]n(-c3ccccc3)c2=O)c2c(C)[nH]n(-c3ccccc3)c2=O)cc1OC	-1.2%	-25.5%	0.708µM*	·	-2.2%	?
CCCCCCCCCC[n+]1ccc(/C=C/c2c[nH]c3ccccc23)c2ccccc21	·	?	?	·	·	44.7µM*
O=C(NCc1ccco1)c1ccc(-c2csnn2)cc1	10µM*	-8.4%	?	4.8%	-6.8%	-7.6%
Cc1cc(O)cc2c1O[C@](C)(CCC(=O)O)CC2	·	9.4%	-6.4%	·	·	8.9%
Cc1ccnc(NS(=O)(=O)c2ccc(CC(C)C)cc2)c1	100µM*	-3.1%	-22.5%	5.6%	0.6%	10.3%
CCNc1ccc(Br)cc(C(=O)/C=C/c2ccc3c(c2)OCO3)c1=O	20µM*	?	3.98µM*	?	11.2µM*	?
CCCCCCCCCCCCCCCC[n+]1ccc(/C=C/c2c[nH]c3ccccc23)c2ccccc21	·	95.3%	i	·	·	50.1µM*
COc1ccc([C@H]2CC(=O)C=C(c3ccc(SC)cc3)C2)cc1	·	9.0%	89.1µM*	-2.1%	-13.6%	2.3%
Cc1ccc(-c2cc(C(F)(F)F)n3nc(-c4cccc(Br)c4)cc3n2)cc1	44.1%	?	89.1µM*	·	-4.9%	-20.6%
COc1ccc(Br)cc1CNC(=O)c1cc(=O)[nH]c2ccc(S(=O)(=O)N3CCCCC3)cc12	5.6%	-7.5%[60.1 µM]	9.0%	·	1.0%	-6.7%
O=C(Nc1ccc2nc(SCC(=O)N3CCCC3)sc2c1)c1ccccc1F	-25.4%	-21.4%	8.6%	·	-5.4%	-6.2%
SMILES	POLB inh	Pol kappa inh	POLI inh	WRN helicase inh	POLH inh	FEN1 inh
Cc1ccc(O)c(C2=Nc3ccccc3N=C(c3cccc(F)c3)C2)c1	29.7%	-39.9%	89.1µM*	·	·	?
O=C(N/N=C/c1ccc([N+](=O)[O-])o1)c1ccccc1NS(=O)(=O)c1cccs1	?	-25.3%	39.8µM*	-10.6%[11.6 µM]	56.2µM*	?
Cc1cccc(N2CC(C(=O)Nc3nnc(SCC(=O)N4CCOCC4)s3)CC2=O)c1 (configuration not stated)	28.2µM*	-26.6%	?	-9.2%[11.6 µM]	44.7µM*	11.8%
COc1ccccc1-c1nnc2sc(COc3ccccc3)nn12	7.7%	-5.4%	-3.4%[58.9 µM]	-5.7%	-13.6%	-7.2%
C=CC(=O)Oc1ccc(N2Cc3ccccc3C2=O)cc1	·	-38.0%	39.8µM*	56.2µM*	31.6µM*	-9.8%
COc1cc(NS(=O)(=O)c2cnc(N)nc2)cc(OC)c1	28.7%	-4.9%[60.1 µM]	15.5%	·	15.3%	-16.0%
Cc1ccccc1CCNC(=O)c1ccc(Cn2c(=O)c3cccn3c3cccnc32)cc1	?	3.4%	?	·	89.1µM*	0.8%
C#CCN1C(=O)C(O)(CC(=O)/C=C/c2ccco2)c2ccccc21 (configuration not stated)	?	?	35.5µM*	-4.9%	?	0.1%
CCOc1ccc(NC(=O)c2nn(C)c3c2COc2ccccc2-3)cc1	18.1%	-5.4%	12.4%	·	-15.1%	-19.8%
COc1ccc(OC)c(/C=C/C(=O)Nc2ccc(C(=O)OCCC(C)C)cc2)c1	-3.4%	-19.2%	16.4%	·	·	-25.3%
CCN(CC)S(=O)(=O)c1cccc(C(=O)N/N=C/c2c(C)nn(-c3ccccc3)c2Cl)c1	14.1µM*	0.0%	197.6%	-13.4%	-16.4%	3.5%
O=C1C=C(Nc2ccccc2)C(=O)c2ccccc21	44.6%	-3.3%	27.7%	-6.0%	-9.2%	-12.6%
CSc1nc(=O)[nH]nc1Sc1ccccc1	·	·	·	-5.0%[11.6 µM]	44.7µM*	·
CCc1ccc(NS(=O)(=O)c2[nH]ncc2C(=O)OC)cc1	?	-26.0%	79.4µM*	·	-12.4%	16.0%
CC1CN(c2ccccc2)c2nc3c(c(=O)[nH]c(=O)n3C)n2C1 (configuration not stated)	31.2%	-8.0%	1.3%	13.9%	-8.3%	-6.5%
CNc1cccccc1=S	15.8µM*	79.4µM*	10µM*	-11.6%[11.6 µM]	?	-10.0%
O=S(=O)(Nc1nc(-c2ccccc2)cs1)c1cc(Cl)ccc1Cl	44.7µM*	-43.2%	?	-26.3%	?	-3.2%
COc1ccccc1CNC(=O)CCCCn1c(=O)c2ccccc2n(CC(=O)Nc2cccc(Cl)c2)c1=O	-1.1%	7.1%	-5.1%	·	-12.1%	14.1%
COc1ccc(NC(=S)NC(NC(=O)c2ccccc2Cl)C(Cl)(Cl)Cl)c([N+](=O)[O-])c1 (configuration not stated)	?	-15.2%	10.2%	-10.6%[57.1 µM]	-2.8%	-22.4%
O=C(O)C1Nc2c(C(=O)N3CCOCC3)cccc2C2C=CCC12 (configuration not stated)	20µM*	44.7µM*	11.2µM*	56.2µM*	3.16µM*	?
